The values that follow come from the antibiotic and cytotoxicity screens of Wong et al. (2023).

In all, about 39,000 compounds went through this assay and about 3,300 (8.5%) were called active. Shown is part of a subset that was picked to be rich in actives.

The subject of this assay is HepG2. The assay is described as follows: cytotoxicity call (relative viability < 0.9). The conditions noted are these: 10 µM.
Take `CCCNC(=O)Nc1ccc2c(c1)C(=O)N(C)C[C@@H](OC)[C@H](C)CN(C(=O)C1CCOCC1)[C@@H](C)CO2`: the cytotoxicity call is “inactive”.
The entry for `C[C@@H]1CN([C@@H](C)CO)C(=O)c2cc(NC(=O)Cc3ccccc3)ccc2O[C@H]1CN(C)Cc1ccc(C(=O)Nc2ccccc2N)cc1` is “inactive”; for `COc1ccc(S(=O)(=O)N2C[C@@H](O)COC[C@@H]3O[C@H](CC(=O)NCCCN(C)C)CC[C@H]32)cc1` it is “inactive”; for `C[C@@H]1CCCCO[C@H](CN(C)S(=O)(=O)c2cn(C)cn2)[C@@H](C)CN([C@@H](C)CO)C(=O)c2cc(NC(=O)CCCN(C)C)ccc2O1` it is “inactive”.
The entry for `NCc1cc2ccc(F)cc2[nH]c1=O` is “inactive”; for `O=C(NC[C@@H](O)CO)[C@]1(CCS(=O)(=O)c2ccccc2)N=C(c2ccc(OCCCO)cc2)O[C@@H]1c1ccccc1` it is “inactive”.
In the case of `COc1cccc(C#Cc2ccc3c(c2)O[C@H](CN(C)C(=O)c2ccccn2)[C@H](C)CN([C@@H](C)CO)S3(=O)=O)c1` it was “inactive”.
Consider `C[C@@H]1CN([C@H](C)CO)C(=O)Cc2cc(NC(=O)Cc3ccccc3)ccc2O[C@H]1CN(C)S(=O)(=O)c1ccc(F)cc1`, for which the cytotoxicity call is “inactive”.
The entry for `C[C@@H]1CCCCO[C@@H](CN(C)S(=O)(=O)c2cccs2)[C@@H](C)CN([C@H](C)CO)C(=O)c2cc(NC(=O)Nc3ccc(F)cc3)ccc2O1` is “inactive”.
In the case of `Cc1c(-c2ccccc2)n(C[C@@H](O)CN)c2ccccc12`, the cytotoxicity call was “active”.
In the case of `C[C@H]1CN([C@@H](C)CO)C(=O)c2cc(C3=CCCC3)cnc2O[C@H]1CN(C)C(=O)c1ccc2c(c1)OCO2`, the cytotoxicity call is “active”.
The entry for `C[C@@H]1CCCCO[C@H](CN(C)Cc2ccc(Cl)c(Cl)c2)[C@H](C)CN([C@H](C)CO)C(=O)c2cc(NS(=O)(=O)c3cccs3)ccc2O1` is “inactive”; for `C[C@H](CO)N1C[C@H](C)[C@H](CN(C)Cc2ccc(Oc3ccccc3)cc2)Oc2c(NC(=O)Nc3ccc(C(F)(F)F)cc3)cccc2C1=O` it is “inactive”; for `Nc1ncnc2c1ncn2[C@@H]1O[C@H](COP(=O)(O)O)[C@@H](O)[C@H]1O` it is “inactive”.
The entry for `C[C@@H]1CN([C@H](C)CO)C(=O)c2cc(NC(=O)c3ccncc3)ccc2O[C@H]1CN(C)Cc1ccc(C(=O)O)cc1` is “inactive”; for `C[C@@H]1CN([C@@H](C)CO)C(=O)c2cc(-c3cccnc3)cnc2O[C@H]1CN(C)C(=O)Nc1ccc2c(c1)OCO2` it is “inactive”; for `C[C@@H]1CN([C@H](C)CO)C(=O)c2cc(NC(=O)C3CC3)ccc2O[C@H]1CN(C)C(=O)Nc1ccc2c(c1)OCO2` it is “inactive”.
The entry for `C[C@H]1CCCCO[C@H](CN(C)C(=O)NC2CCCCC2)[C@@H](C)CN([C@@H](C)CO)C(=O)c2cc(NC(=O)Nc3ccc(F)cc3)ccc2O1` is “inactive”; for `C[C@@H]1CCCCO[C@@H](CN(C)Cc2ccc(C(F)(F)F)cc2)[C@H](C)CN([C@H](C)CO)C(=O)c2cc(NC(=O)Cc3ccccc3)ccc2O1` it is “inactive”; for `C[C@@H]1CCCCO[C@H](CN(C)C(=O)Nc2ccc(F)cc2)[C@H](C)CN([C@H](C)CO)C(=O)c2cc(NS(=O)(=O)c3ccccc3)ccc2O1` it is “inactive”.
For the molecule `COc1ccc(C#Cc2ccc3c(c2)[C@]2(C(=O)N3)[C@H](c3ccccc3OCCO)N3[C@H](c4ccccc4)[C@H](c4ccccc4)OC(=O)[C@H]3[C@@H]2C(=O)N2CCc3cc(OC)c(OC)cc3C2)cc1`, the cytotoxicity call was “inactive”.
The entry for `O=C(Cn1cc(CN2C(=O)COC[C@H]2c2ccccc2)nn1)N1CCC2(CC1)C(=O)NCN2c1ccccc1` is “inactive”; for `O=C(C[C@H]1CC[C@H]2[C@@H](COC[C@H](O)CN2C(=O)Nc2cccc(Cl)c2)O1)NCc1ccccc1F` it is “inactive”.
For the molecule `CC(C)c1c(C(=O)Nc2ccccc2)c(-c2ccccc2)c(-c2ccc(F)cc2)n1CCC(O)CC(O)CC(=O)[O-].[Ca+2]` (configuration not stated), the cytotoxicity call was “inactive”.
Regarding `C[C@@H]1CN([C@H](C)CO)C(=O)c2cc(NC(=O)Nc3ccc4c(c3)OCO4)ccc2O[C@@H](C)CCCCO[C@H]1CN(C)Cc1ccc(C(F)(F)F)cc1`, the cytotoxicity call was “active”.
On to `Cc1noc(C)c1S(=O)(=O)N(C)C[C@@H]1OCCCC[C@H](C)Oc2ccc(NS(C)(=O)=O)cc2C(=O)N([C@@H](C)CO)C[C@H]1C`, for which the cytotoxicity call was “inactive”.
The entry for `CO[C@H](C(=O)N(C)C[C@@H]1OCc2ccccc2-c2c(n(C)c3ccccc23)C(=O)N([C@H](C)CO)C[C@H]1C)c1ccccc1` is “inactive”; for `COc1cc(N2CCC(O)CC2)ccc1Nc1cc(Nc2ccccc2S(=O)(=O)C(C)C)c2cc[nH]c2n1` it is “inactive”; for `C[C@@H]1CN([C@@H](C)CO)C(=O)Cc2cc(NC(=O)Nc3cccc4ccccc34)ccc2O[C@H]1CN(C)C(=O)NC1CCCCC1` it is “inactive”.
The entry for `CCCN(C)C[C@H]1OCCCC[C@@H](C)Oc2ccc(NC(=O)Nc3c(C)noc3C)cc2C(=O)N([C@H](C)CO)C[C@@H]1C` is “inactive”; for `COC(=O)C[C@](O)(CCCC(C)(C)O)C(=O)O[C@@H]1C(OC)=C[C@]23CCCN2CCc2cc4c(cc2[C@H]13)OCO4` it is “active”.
For the molecule `N[C@@H](Cc1ccc2nonc2c1)C(=O)O`, the cytotoxicity call is “inactive”.
The entry for `O=C(NCCO[N+](=O)[O-])c1cccnc1` [listing 1 of 2 here] is “active”; for `O=C(NCCO[N+](=O)[O-])c1cccnc1` [listing 2 of 2 here] it is “inactive”; for `Cc1noc(C)c1NC(=O)N(C)C[C@H]1Oc2c(NC(=O)Cn3cnnn3)cccc2C(=O)N([C@H](C)CO)C[C@@H]1C` it is “inactive”.
For the molecule `CCn1c(C)cn2c3c(=O)n(CCN4CCOCC4)c(=O)n(C)c3nc12`, the cytotoxicity call was “inactive”.
In the case of `COCC#Cc1ccc2c(c1)O[C@H](CN(C)C(=O)COC)[C@H](C)CN([C@@H](C)CO)S2(=O)=O` it was “inactive”; in that of `C[C@@H]1CCCCO[C@@H](CN(C)C(=O)CCC(F)(F)F)[C@@H](C)CN([C@@H](C)CO)C(=O)c2cc(NS(=O)(=O)c3ccc(F)cc3)ccc2O1`, “inactive”.
Take `O=C(Nc1cccc2cccnc12)[C@@H]1[C@H](c2ccc(-c3ccccc3)cc2)CC(=O)N1C(=O)OCc1ccccc1`: the cytotoxicity call is “inactive”.
The entry for `CC(C)c1nc(CN(C)C(=O)N[C@@H](CCN2CCOCC2)C(=O)N[C@H](CC[C@H](Cc2ccccc2)NC(=O)OCc2cncs2)Cc2ccccc2)cs1` is “inactive”.
The entry for `O=C(O)c1cc(=O)c2ccccc2o1` is “inactive”; for `O=C(C[C@H]1CC[C@@H]2[C@H](COC[C@@H](O)CN2C(=O)Nc2ccc(Cl)cc2)O1)NC1Cc2ccccc2C1` it is “inactive”.
The entry for `CN(C)CCCN1c2ccccc2Sc2ccccc21.Cl` is “active”.
With `C[C@@H]1CN([C@H](C)CO)C(=O)CCCn2cc(nn2)CO[C@H]1CN(C)S(=O)(=O)c1ccc2ccccc2c1`, the cytotoxicity call was “inactive”.
For the molecule `CCC(=C(CC)c1ccc(O)cc1)c1ccc(O)cc1`, the cytotoxicity call is “active”.
Take `C[C@@H]1CCCCO[C@@H](CN(C)Cc2ccc(Cl)c(Cl)c2)[C@@H](C)CN([C@@H](C)CO)C(=O)c2cc(NC(=O)C3CCCCC3)ccc2O1`: the cytotoxicity call is “inactive”.
In the case of `C[C@@H]1CN([C@H](C)CO)C(=O)c2cc(NC(=O)C3CCCCC3)ccc2O[C@@H](C)CCCCO[C@H]1CN(C)C(=O)Nc1ccccc1` it was “inactive”; in that of `C[C@@H]1CCCCO[C@@H](CN(C)Cc2ccncc2)[C@@H](C)CN([C@@H](C)CO)C(=O)c2cc(NC(=O)C3CCCCC3)ccc2O1`, “inactive”.
Turning to `COC(=O)c1cnn2c(=O)cc(C)[nH]c12`, the cytotoxicity call is “inactive”.
In the case of `CS(C)(=O)=O` it was “active”.
In the case of `CO[C@H]1CN(C)C(=O)c2cc(NC(=O)c3ccccc3)ccc2OC[C@@H](C)N(C(=O)CN(C)C)C[C@H]1C` it was “inactive”; in that of `C[C@@H]1CN([C@H](C)CO)C(=O)c2cc(NC(=O)Nc3ccc(C(F)(F)F)cc3)ccc2O[C@@H]1CN(C)S(=O)(=O)c1ccc(F)cc1`, “active”; in that of `CO[C@@H]1CN(C)C(=O)c2ccc(NS(=O)(=O)c3cn(C)cn3)cc2OC[C@@H](C)N(Cc2cccc(F)c2)C[C@@H]1C`, “inactive”.
The entry for `CCCCCCNC(=O)n1cc(F)c(=O)[nH]c1=O` is “active”.
With `COc1cccc(C#Cc2ccc3c(c2)O[C@H](CN(C)C(C)=O)[C@@H](C)CN([C@H](C)CO)S3(=O)=O)c1`, the cytotoxicity call was “inactive”.
The entry for `COCC(=O)N1C[C@H](C)[C@H](OC)CN(C)C(=O)c2cc(NC(=O)Nc3cccc(F)c3)ccc2OC[C@H]1C` is “inactive”.
In the case of `C[C@H](CO)N1C[C@H](C)[C@H](CN(C)Cc2cccc(C(F)(F)F)c2)Oc2ncc(-c3cc4ccccc4o3)cc2C1=O` it was “inactive”; in that of `C[C@@H]1CN([C@H](C)CO)C(=O)c2cc(NC(=O)C3CCCCC3)ccc2O[C@@H](C)CCCCO[C@H]1CN(C)C(=O)Cc1ccccc1`, “inactive”; in that of `C[C@@H]1O[C@H](O[C@H]2[C@H](OC(=O)[C@]34CCC(C)(C)C[C@@H]3C3=CC[C@@H]5[C@@]6(C)CC[C@H](O[C@@H]7O[C@@H](C)[C@H](O[C@@H]8OC[C@@H](O)[C@H](O)[C@H]8O)[C@@H](O)[C@H]7O)C(C)(C)[C@@H]6CC[C@@]5(C)[C@]3(C)C[C@@H]4O)OC[C@H](O)[C@H]2O)[C@H](O)[C@H](O)[C@H]1O[C@@H]1O[C@H](CO)[C@@H](O)[C@H](O)[C@H]1O`, “inactive”.
In the case of `Cc1cc(C(=O)Nc2cccc3c2O[C@@H](CN(C)C(=O)Nc2ccccc2)[C@H](C)CN([C@@H](C)CO)C3=O)n(C)n1` it was “inactive”; in that of `CC(C)NC(=O)Nc1ccc2c(c1)CC(=O)N([C@@H](C)CO)C[C@H](C)[C@@H](CN(C)S(=O)(=O)c1ccccc1)O2`, “inactive”; in that of `C[C@@H]1CN([C@H](C)CO)S(=O)(=O)c2ccc(C#Cc3cccc(F)c3)cc2O[C@H]1CN(C)S(=O)(=O)c1cn(C)cn1`, “inactive”.
As for `C[C@@H]1CN([C@@H](C)CO)C(=O)Cc2cc(NC(=O)Nc3ccccc3)ccc2O[C@@H]1CN(C)Cc1ccc(C(F)(F)F)cc1`, the cytotoxicity call was “active”.
The entry for `C[C@H]1CN([C@@H](C)CO)C(=O)c2cccc(NC(=O)Nc3ccc4c(c3)OCO4)c2O[C@@H]1CN(C)Cc1ccc(C(F)(F)F)cc1` is “inactive”.
The entry for `C[C@H]1CCCCO[C@H](CN(C)C(=O)Cc2ccccc2)[C@@H](C)CN([C@@H](C)CO)C(=O)c2cc(NC(=O)C3CCCCC3)ccc2O1` is “inactive”; for `C[C@@H]1CCCCO[C@H](CN(C)C(=O)Nc2ccc(F)cc2)[C@@H](C)CN([C@H](C)CO)C(=O)c2cc(NC(=O)NC3CCCCC3)ccc2O1` it is “inactive”.
